Reference: PubChem BioAssay (NCI)
Compounds without any hit were thinned out: in the full panel of roughly 79,000, 15% have a hit. Unmarked numbers belong to inactive results. Active and inactive are the calls of the source. No stated cut-off is given here; in the data, active means growth inhibition above about 70%; inactive means the rest.

Assay: NCI Yeast Anticancer Drug Screen. Data for the rad50 strain (AID 155);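 further: 0% = growth of vehicle-only cultures of the same strain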
Settings: S. cerevisiae rad50 strain growth inhibition; at 50.0 µM; hits give high values
In short: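 Relative growth inhibition (compound vs vehicle) was measured in yeast with a defined repair-gene alteration.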
Work on c1ccc(Oc2c3ccccc3nc3ccccc23)cc1 yielded a growth inhibition of 2.75%. With CCCCNc1ccc(-c2ccc(NCCCC)cc2)cc1 the growth inhibition was 31.9%. Work on ClCc1cccc2c(CCl)cccc12 yielded a growth inhibition of 59.6%. For Cc1cc2nc(C)c(C)nc2cc1C, the growth inhibition was -20.5%. With Nc1ccn(C2OC(CO)C(O)C2F)c(=O)n1 (stereo not given) the growth inhibition was 12.4%. ClCC(Cl)C1CCC(Cl)C(Cl)C1 (stereo not given) showed a growth inhibition of 10.5%. Work on CCOC(=O)C(C#N)=C1CCN(C)CC1 yielded a growth inhibition of 8.45%. Work on CC(=O)NNC(=S)/N=C\C(C(=O)c1ccccc1)=C(/O)c1ccccc1 yielded a growth inhibition of -41.4%. O=C1NC(=O)/C(=C\c2ccncc2)N1 gave a growth inhibition of 28.9%. In the case of O=S(Cc1ccccc1)/C(=C/NC(=S)Nc1cc(Cl)ccc1Cl)c1ccccc1 (stereo not given), the growth inhibition is reported as 3.6%. O=C(O)c1ccc([N+](=O)[O-])cc1S(=O)(=O)O gave a growth inhibition of -21.6%. Work on FC(F)(F)c1cc(NC2=NCCN=C(Nc3cc(C(F)(F)F)cc(C(F)(F)F)c3)SS2)cc(C(F)(F)F)c1 yielded a growth inhibition of -14.1%. Molecule Cn1c(=O)c2[nH]c(CCCCC(=O)O)nc2n(C)c1=O has a growth inhibition of -7.8%. With CC(C)c1ccc(C(=O)OCCCl)cc1 the growth inhibition was 29.7%. Work on OCCOc1ccc(-c2cc(-c3ccccn3)nc(-c3ccccn3)c2)cc1 yielded a growth inhibition of 57.6%. For CSCCC(NC(=O)C(Cl)Cl)C(=O)O (stereo not given), the growth inhibition was -31.6%. For CCOC(=O)Nc1nccs1, the growth inhibition was -13.7%. N#C/C(=C\c1ccc2c(c1)OCO2)c1ccccc1 gave a growth inhibition of 10.4%. Work on O=C(c1ccccc1O)N1CCCC1 yielded a growth inhibition of 19.6%. Molecule O=S(Cc1ccccc1)/C(=C/NC(=S)Nc1ccccc1)c1ccccc1 (stereo not given) has a growth inhibition of -26.7%. Molecule c1ccc2[nH]c(Cc3nc4ccccc4[nH]3)nc2c1 has a growth inhibition of 48%. N#C/C(=C\c1ccc(C#N)cc1)C(=O)c1ccccc1 gave a growth inhibition of 10.5%. In the case of CC(=O)CSc1ncnc2nc[nH]c12, the growth inhibition is reported as 0.1%. CCOC(=O)CSCCC#N gave a growth inhibition of 2.85%. Molecule CCN(CC)CCCC(C)NC(=S)N/N=C(\C)c1ccccn1 (stereo not given) has a growth inhibition of 60.6%. For CC(=O)NC(CCc1ccc(Cl)c(Cl)c1)c1cccc(O)c(=O)c1 (stereo not given), the growth inhibition was 88.9% (active). With C/C(O)=C(/C=N/C(=S)Nc1ccccc1)C(=O)Nc1ccccc1C the growth inhibition was 25.9%. C=CCN1CCCC1=O gave a growth inhibition of 7.85%. In the case of S=C=Nc1ccc2ccccc2c1, the growth inhibition is reported as 15.3%. COc1ccc(NNS(=O)(=O)O)cc1 showed a growth inhibition of 1.45%. In the case of COC1OC(CO)C(OC)C(O)C1O (stereo not given), the growth inhibition is reported as -5.6%. Cc1[nH]nc(C(N)=O)c1[N+](=O)[O-] showed a growth inhibition of -0.75%. Work on C=CCOc1ccc(Cl)cc1Cl yielded a growth inhibition of 1.65%. For C=C1CC2(OC1=O)C(=O)N(C)c1ccc(I)cc12 (stereo not given), the growth inhibition was 91.3% (active). In the case of Cc1cc2c(C(C)C)c(O)c(O)c(C=Nc3ccccc3[N+](=O)[O-])c2c(O)c1-c1c(C)cc2c(C(C)C)c(O)c(O)c(C=Nc3ccccc3[N+](=O)[O-])c2c1O, the growth inhibition is reported as -13.9%. Molecule COC(=O)C1(CC(C)=O)NC(=S)NC(=O)C1C#N (stereo not given) has a growth inhibition of -21.4%. With Nc1nc2nnc(-c3ccccc3)c(-c3ccccc3)n2n1 the growth inhibition was 12.8%.

Assay: NCI Yeast Anticancer Drug Screen. Data for the mec2-1 strain (AID 157)
Settings: S. cerevisiae mec2-1 strain, at 50.0 µM, hits give high values
In short: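 Growth inhibition is read against vehicle-treated controls after compound exposure of the mec2-1 yeast strain, which is defective in DNA damage repair or cell cycle control.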
Work on c1ccc(Oc2c3ccccc3nc3ccccc23)cc1 yielded a growth inhibition of -18.4%. For CCCCNc1ccc(-c2ccc(NCCCC)cc2)cc1, the growth inhibition was 4.3%. ClCc1cccc2c(CCl)cccc12 gave a growth inhibition of -6.25%. Molecule Cc1cc2nc(C)c(C)nc2cc1C has a growth inhibition of -37.9%. Nc1ccn(C2OC(CO)C(O)C2F)c(=O)n1 (stereo not given) showed a growth inhibition of 0.45%. Work on ClCC(Cl)C1CCC(Cl)C(Cl)C1 (stereo not given) yielded a growth inhibition of 6.1%. Molecule CCOC(=O)C(C#N)=C1CCN(C)CC1 has a growth inhibition of -4.75%. CC(=O)NNC(=S)/N=C\C(C(=O)c1ccccc1)=C(/O)c1ccccc1 showed a growth inhibition of -28.8%. O=C1NC(=O)/C(=C\c2ccncc2)N1 gave a growth inhibition of -7.8%. O=S(Cc1ccccc1)/C(=C/NC(=S)Nc1cc(Cl)ccc1Cl)c1ccccc1 (stereo not given) showed a growth inhibition of 7.05%. Molecule FC(F)(F)c1cc(NC2=NCCN=C(Nc3cc(C(F)(F)F)cc(C(F)(F)F)c3)SS2)cc(C(F)(F)F)c1 has a growth inhibition of -29.7%. Molecule Cn1c(=O)c2[nH]c(CCCCC(=O)O)nc2n(C)c1=O has a growth inhibition of -13.2%. With OCCOc1ccc(-c2cc(-c3ccccn3)nc(-c3ccccn3)c2)cc1 the growth inhibition was 46.3%. CSCCC(NC(=O)C(Cl)Cl)C(=O)O (stereo not given) gave a growth inhibition of -3%. For CCOC(=O)Nc1nccs1, the growth inhibition was 7.9%. With N#C/C(=C\c1ccc2c(c1)OCO2)c1ccccc1 the growth inhibition was -0.7%. Molecule O=C(c1ccccc1O)N1CCCC1 has a growth inhibition of 7.15%. Molecule O=S(Cc1ccccc1)/C(=C/NC(=S)Nc1ccccc1)c1ccccc1 (stereo not given) has a growth inhibition of -25.1%. c1ccc2[nH]c(Cc3nc4ccccc4[nH]3)nc2c1 showed a growth inhibition of -14.4%. In the case of N#C/C(=C\c1ccc(C#N)cc1)C(=O)c1ccccc1, the growth inhibition is reported as 0.95%. Work on CCOC(=O)CSCCC#N yielded a growth inhibition of 2.35%. Molecule CCN(CC)CCCC(C)NC(=S)N/N=C(\C)c1ccccn1 (stereo not given) has a growth inhibition of 47.6%. For CC(=O)NC(CCc1ccc(Cl)c(Cl)c1)c1cccc(O)c(=O)c1 (stereo not given), the growth inhibition was 92% (active). Work on C/C(O)=C(/C=N/C(=S)Nc1ccccc1)C(=O)Nc1ccccc1C yielded a growth inhibition of 5.6%. With S=C=Nc1ccc2ccccc2c1 the growth inhibition was -12.4%. For COc1ccc(NNS(=O)(=O)O)cc1, the growth inhibition was 4.7%. With COC1OC(CO)C(OC)C(O)C1O (stereo not given) the growth inhibition was 0.2%. Work on Cc1[nH]nc(C(N)=O)c1[N+](=O)[O-] yielded a growth inhibition of 4.95%. C=CCOc1ccc(Cl)cc1Cl showed a growth inhibition of -4.4%. For C=C1CC2(OC1=O)C(=O)N(C)c1ccc(I)cc12 (stereo not given), the growth inhibition was 93.2% (active). With Cc1cc2c(C(C)C)c(O)c(O)c(C=Nc3ccccc3[N+](=O)[O-])c2c(O)c1-c1c(C)cc2c(C(C)C)c(O)c(O)c(C=Nc3ccccc3[N+](=O)[O-])c2c1O the growth inhibition was -19.6%. COC(=O)C1(CC(C)=O)NC(=S)NC(=O)C1C#N (stereo not given) showed a growth inhibition of -26.9%. With Nc1nc2nnc(-c3ccccc3)c(-c3ccccc3)n2n1 the growth inhibition was 14.1%.
